From PubChem BioAssay (NCI)
About 79,000 compounds went through this panel and 15% of them were active in at least one assay; those are over-represented in the sample as a whole. No stated cut-off is given here; in the data, active means growth inhibition above about 70%; inactive means the rest. *1 amine or outer side, *2 acyl side, *3 side chain or, on linkers, in order; H or OH if unused. Where a SMILES comes first, the peptide text is derived from it. Bridges are numbered along the chain shown (N, C = ends). [ ]: non-standard residue; d: D form. The star is where a group is joined. Fmoc = O=C(OCC1c2ccccc2-c2ccccc21)*; X9 = O=C(C(CCCCNO[*:3])N[*:1])[*:2]

Experiments:
[1] = NCI Yeast Anticancer Drug Screen. Data for the rad50 strain (AID 155);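 further: 0% = growth of vehicle-only cultures of the same strain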; details: S. cerevisiae rad50 strain growth inhibition; at 50.0 µM; stronger effect = higher value
Outline: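 Compounds were tested on a yeast strain with an engineered DNA damage repair alteration; the reported value is growth inhibition normalised to vehicle treatment.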

[2] = NCI Yeast Anticancer Drug Screen. Data for the mec2-1 strain (AID 157); details: S. cerevisiae mec2-1 strain, at 50.0 µM, stronger effect = higher value
Outline: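 Readout is yeast growth inhibition, normalised to vehicle-treated controls, in the mec2-1 strain exposed to compound.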

[3] = NCI Yeast Anticancer Drug Screen. Data for the sgs1 mgt1 strain (AID 161);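 further: 0% = growth of cultures given vehicle only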; details: S. cerevisiae sgs1 mgt1 strain, at 50.0 µM, stronger effect = higher value
Outline: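 This yeast growth screen uses a strain with defined DNA-repair lesions; compound-treated growth is compared with vehicle-treated growth.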

[4] = NCI Yeast Anticancer Drug Screen. Data for the cln2 rad14 strain (AID 165);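 further: 0% = growth equal to vehicle treated cultures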; details: S. cerevisiae cln2 rad14 strain, at 50.0 µM, stronger effect = higher value
Outline: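 Relative to vehicle controls, growth inhibition of compound-treated cln2 rad14 yeast was recorded.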

[5] = NCI Yeast Anticancer Drug Screen. Data for the bub3 strain (AID 167); details: S. cerevisiae bub3 mutant strain, at 50.0 µM, stronger effect = higher value
Outline: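 Growth of a checkpoint-deficient yeast mutant is measured after compound exposure. Values represent inhibition relative to vehicle.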

[6] = NCI Yeast Anticancer Drug Screen. Data for the mlh1 rad18 strain (AID 175); details: S. cerevisiae mlh1 rad18 strain growth inhibition; at 50.0 µM; stronger effect = higher value
Outline: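 Test agents were incubated with a yeast strain of defined genotype (DNA damage repair defect). Inhibition of growth was derived by comparison with vehicle-exposed cultures.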

Measured: growth inhibition

C1=CCOCOC1
inactive: [1] -2.35% | [2] -24.4% | [3] -2.35% | [4] -8% | [5] -8.95% | [6] -38.1%

CC(=O)Oc1ccccc1C(OC(C)=O)OC(C)=O
inactive: [1] 31.8% | [2] 5.2% | [3] 12.5% | [4] -20.1% | [5] 2.05% | [6] 34.4%

CCCCCCCCCCCCCCCCCCNC1=C(C)C(=O)C(NCCCCCCCCCCCCCCCCCC)=C(OCC)C1=O
inactive: [1] 2.7% | [2] -2.95% | [3] -0.85% | [4] -10.8% | [5] -1.2% | [6] -9.5%

O=C1C2CCSCN2C(=O)N1c1ccccc1 (stereo unspecified)
inactive: [1] -41.9% | [2] -14.9% | [3] -7.75% | [4] -15.9% | [5] -1.15% | [6] -19%

CCn1c(C)[n+](CCCOS(=O)(=O)[O-])c2ccccc21
inactive: [1] 2.6% | [2] -19.1% | [3] -14.4% | [4] 4.1% | [5] 4.6% | [6] -6.05%

Cc1ccc(S(=O)(=O)N(C)c2cc(Cl)c(C(=O)O)cc2Cl)cc1
inactive: [1] -0.7% | [2] -14.9% | [3] 5.85% | [4] 4.05% | [5] -14.3% | [6] 15.1%

CC/C(C)=N/NS(C)(=O)=O
inactive: [1] 12.8% | [2] -7.55% | [3] -0.35% | [4] 2.25% | [5] -44.8% | [6] -10.9%

CC1(C)C2CC(NC(=O)c3ccc([N+](=O)[O-])cc3)C1C2 (stereo unspecified)
inactive: [1] 18.6% | [2] 4.6% | [3] -1.5% | [4] -4.9% | [5] 3.25% | [6] 11.9%

CC(C)C1SCC(=O)N1c1nncs1 (stereo unspecified)
inactive: [1] -2.55% | [2] 22.4% | [3] 9.15% | [4] -27.8% | [5] -0.9% | [6] 5%

CCCNc1ncnc2c1ncn2C
inactive: [1] 10.6% | [2] -15% | [3] -3.55% | [4] 7.65% | [5] 7.45% | [6] -4.65%

O=C1CCC=Cc2c(O)ccc(O)c21
inactive: [1] 8.65% | [2] -5.25% | [3] 17.8% | [4] 0.55% | [5] -1.1% | [6] 27.9%

O=C(Oc1cccc2ccccc12)c1ccccc1
inactive: [1] -10.4% | [2] 15.6% | [3] -5.2% | [4] -76.2% | [5] 6.25% | [6] -9.45%

Cc1ccc(C(O)/C(=N/N)c2nc3ccc([N+](=O)[O-])cc3[nH]c2=O)cc1 (stereo unspecified)
inactive: [1] 6.45% | [2] -20.1% | [3] -28.8% | [4] -13.2% | [5] -9.4% | [6] -12.1%

NC(=O)C(C1=CCCCC1)c1ccccc1 (stereo unspecified)
inactive: [1] 3.25% | [2] -1.3% | [3] 2.1% | [4] 3.15% | [5] 1.95% | [6] 0.9%

O=C(Nc1cccc2ccccc12)O/N=C/c1ccccn1
inactive: [1] -9.3% | [2] -3.4% | [3] -11.4% | [4] 39.3% | [5] -7% | [6] -1.7%

CC(C)c1ccc(C=O)cc1
inactive: [1] 18.3% | [2] 31% | [3] -21.5% | [4] -12.2% | [5] -9.15% | [6] 11.4%

C=CCO[Si](OCC=C)(OCC=C)OCC=C
inactive: [1] 0.85% | [2] -19% | [3] -6.2% | [4] 13.9% | [5] 9.6% | [6] 3.9%

NC(=O)CNC(=O)C1CCCN1C(=O)C1CCCCNOC(=O)CCC(NC(=O)OCC2c3ccccc3-c3ccccc32)C(=O)NC(Cc2c[nH]c3ccccc23)C(=O)N1 (stereo unspecified) (Fmoc-EW[X9]PG-NH2; ester 1-3; configuration not given here)
inactive: [1] -16.5% | [2] -14.7% | [3] -22.2% | [4] 18.4% | [5] 4.1% | [6] -6.35%

CC(O)CN1c2ccccc2Sc2ccc(Cl)cc21 (stereo unspecified)
inactive: [1] 19.2% | [2] 10.9% | [3] 3.35% | [4] 17.1% | [5] -4.9% | [6] 12.8%

CCCCNC(=O)/C=C\C(=O)O
inactive: [1] 5.95% | [2] -10.3% | [3] -1.65% | [4] 2.75% | [5] -8.5% | [6] 1.45%

O=C(Nc1ccccc1[N+](=O)[O-])C(=O)C(C(=O)c1ccccc1-c1ccccc1)C1OC(=O)c2ccccc21 (stereo unspecified)
inactive: [1] 10.9% | [2] 0.6% | [3] 6.05% | [4] -51.4% | [5] 2.3% | [6] 9.55%
